# PubChem BioAssay (NCI)
# Compounds without any hit were thinned out: in the full panel of roughly 79,000, 15% have a hit. A number with no mark means an inactive call. Active and inactive are the calls of the source. No stated cut-off is given here; in the data, active means growth inhibition above about 70%; inactive means the rest.
# Columns and labels:
# [1] = NCI Yeast Anticancer Drug Screen. Data for the rad50 strain (AID 155);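 further: 0% = growth of vehicle-only cultures of the same strain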; settings: S. cerevisiae rad50 strain growth inhibition; at 50.0 µM; active compounds read high
# Procedure, shortened: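 Vehicle-treated cultures provide the reference for the growth inhibition reported for compound-exposed, repair-deficient yeast.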
# [2] = NCI Yeast Anticancer Drug Screen. Data for the mec2-1 strain (AID 157); settings: S. cerevisiae mec2-1 strain, at 50.0 µM, active compounds read high
# Procedure, shortened: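 Strain: mec2-1 (DNA repair/cell cycle alteration). Compound exposure, then growth measured; inhibition expressed relative to vehicle.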
# [3] = NCI Yeast Anticancer Drug Screen. Data for the sgs1 mgt1 strain (AID 161);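 further: 0% = growth of cultures given vehicle only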; settings: S. cerevisiae sgs1 mgt1 strain, at 50.0 µM, active compounds read high
# Procedure, shortened: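 Inhibition of yeast growth, normalised to vehicle-treated controls, is reported for a strain bearing genetic alterations in DNA damage repair.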
# [4] = NCI Yeast Anticancer Drug Screen. Data for the cln2 rad14 strain (AID 165);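 further: 0% = growth equal to vehicle treated cultures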; settings: S. cerevisiae cln2 rad14 strain, at 50.0 µM, active compounds read high
# Procedure, shortened: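 Compounds are applied to the cln2 rad14 yeast strain, and growth is then compared with that of vehicle-treated cultures to give inhibition.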
# [5] = NCI Yeast Anticancer Drug Screen. Data for the bub3 strain (AID 167); settings: S. cerevisiae bub3 mutant strain, at 50.0 µM, active compounds read high
# Procedure, shortened: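 Mutant yeast screening strain plus compound; vehicle-treated cultures serve as the 0% inhibition reference.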
# [6] = NCI Yeast Anticancer Drug Screen. Data for the mlh1 rad18 strain (AID 175); settings: S. cerevisiae mlh1 rad18 strain growth inhibition; at 50.0 µM; active compounds read high
# Procedure, shortened: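 Read-out is yeast growth inhibition, calculated against vehicle-only controls. The compound was applied to a strain engineered with DNA damage repair alterations.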
Structure (SMILES),growth inhibition [1],growth inhibition [2],growth inhibition [3],growth inhibition [4],growth inhibition [5],growth inhibition [6]
O=C1CCCCCN1,18.5%,1.55%,-9.95%,-11.3%,-5.1%,18.1%
C/C(=N\O)C(=O)c1cccc([N+](=O)[O-])c1,12%,8.3%,15.4%,2.75%,-7.45%,27.1%
CCC([NH-])(CC)C[NH-].[Cl][Pt+2][Cl],2.3%,13.4%,-31.4%,-1.45%,-14.1%,-44.6%
Cc1nc(N(CCO)CCO)c2sc(=S)n(-c3ccccc3)c2n1,-35.5%,-16.4%,-43.9%,-13.7%,-14.2%,-45.8%
COc1cc2c3cc1Oc1c(OC)c(OC)cc4c1C(Cc1ccc(O)c(c1)Oc1ccc(cc1)CC3N(C)CC2)CN(C)C4 (stereo unspecified),-17.6%,-37.9%,-3.6%,-17.4%,3.35%,25.1%
Cc1ccc(S(=O)(=O)C2(NC(=O)c3ccc(Cl)cc3)CC2)cc1,10.6%,15.5%,-6.9%,5.4%,-11.5%,-2.4%
C=C(C)c1nn(-c2ccccc2)c2c1C(=O)CC(C)O2 (stereo unspecified),-12.2%,-26.2%,1.8%,29.2%,-7.45%,8.5%
CSCCCCCCSC,-0.1%,5.1%,-2.75%,-27.8%,-5.35%,5.9%
CCC[CH2][Sn]1([CH2]CCC)[O]C2C(CO)OC(n3c(Br)c(C(N)=O)c4c(N)ncnc43)C2[O]1 (stereo unspecified),98.3% (active),98.4% (active),98.7% (active),97.5% (active),97.5% (active),98.5% (active)
CCOC(=O)/C=C/C(=O)[O-].CCOC(=O)/C=C/C(=O)[O-].NC1CCCCC1N.[Pt+4],19.2%,25.9%,19.4%,-2.1%,20.1%,10.2%
Cc1ccccc1NC(=O)C(=O)CC(=O)c1sc(Nc2ccccc2[N+](=O)[O-])nc1C,8.8%,-7.45%,-7.4%,-10.3%,-0.3%,-2.9%
COC(=O)C1CN=CN1CCc1ccccc1 (stereo unspecified),-2.05%,-10.6%,5.25%,12.4%,2.5%,45.8%
C=CCC(c1ccccc1)(c1ccccc1)c1ccccc1,-3.35%,5.25%,3.65%,3.55%,7.25%,8.25%
COC(=O)C1CC(=O)N(CCCl)C1 (stereo unspecified),-5.65%,5.6%,-23.9%,-18.1%,11.7%,-10.8%
O=C(C=C1CCCCC1)c1ccccc1,12.9%,-6.35%,7.45%,-6.2%,2.9%,5.25%
Cc1ccc(S(=O)(=O)N/N=C2\CCC3(C)C(CCC4C3CCC3(C)C(C(C)CCCC(C)C)CCC43)C2)cc1 (stereo unspecified),42.3%,17.8%,35.3%,27.6%,-4%,33.9%
COc1cc(C=O)ccc1OC(=O)Nc1ccc(F)c([N+](=O)[O-])c1,0.8%,30.4%,19.1%,-2.45%,28.1%,14.7%
O=C(CNCc1ccccc1)NC(Cc1ccccc1)c1ccccc1 (stereo unspecified),8.15%,-14.3%,0.35%,16.9%,13.4%,20.9%
Nc1cnc2ccccc2c1,10.2%,1.25%,-8.45%,-46.5%,11.8%,-4.1%
O=Cc1ccc2ccccc2c1,33.5%,-12%,-7.45%,-57.5%,16.8%,30.8%
CCOc1ccccc1/C=C(/C#N)C(N)=O,10.8%,-0.5%,-26.6%,-29.9%,-50.4%,-1.3%

Structure (SMILES),growth inhibition [1],growth inhibition [2],growth inhibition [3],growth inhibition [4],growth inhibition [5],growth inhibition [6]
O=S(=O)(N/N=C/c1c(Cl)cccc1Cl)c1ccccc1,18.9%,12.1%,11.9%,-9.35%,9.65%,31.5%
N=c1nc(N)ss1,15.8%,5.85%,16.4%,-31.6%,21.7%,44%
O=C(/C=C(\C(=O)c1cccs1)c1cccs1)c1ccc(C(=O)/C=C(\C(=O)c2cccs2)c2cccs2)cc1,3.6%,-23.9%,19%,-25.1%,-15.6%,-5.85%
O=C(NNC1=NCCN1)c1ccco1,-7.5%,-21.1%,-9.8%,-32.4%,-2.3%,-2.25%
NC(=O)CO,22.2%,-15.9%,17.6%,5.35%,5.7%,19.5%
CC(=O)Cc1ccc(Cl)cc1[N+](=O)[O-],-14.8%,5.95%,-8.5%,-24.3%,-9.7%,1.9%
COc1ccc(C2=CSC3=NC(C)(C)CC(C)=NN23)cc1,-16.8%,-8.2%,7.35%,29.2%,9.25%,-1.75%
CCCCn1cnc2ccc3nc(-c4ccccc4)c(-c4ccccc4)nc3c2c1=O,43.8%,-15.4%,9.3%,4.1%,1.5%,4.65%
Cc1c(Cc2c(C)n(C)n(-c3ccccc3)c2=O)c(=O)n(-c2ccccc2)n1C,9.55%,-1.7%,-0.25%,13.4%,9.9%,9.5%
O=C(O)COc1ccc(F)c(F)c1F,-16.1%,4.5%,21.1%,-9.6%,-2.75%,-20.1%
COc1ccc(C(Nc2ccccn2)c2cc(C(C)(C)C)cc(C(C)(C)C)c2O)cc1 (stereo unspecified),43.6%,-2.95%,9.45%,12.4%,41.9%,38.8%
C=C(Br)CN(C(C)=O)C1CCCCC1,-9.2%,-10.7%,8.05%,18.6%,15%,26.8%
CCOC(=O)c1c(C)cc2ccccn12,-11.4%,-12.4%,0.05%,-26.7%,8.3%,11.2%
O=C(NCC1CC1)Nc1cccc2ccccc12,-19.1%,-3.4%,-2%,-54.7%,-14%,-5.1%
N#CCCN(CCC#N)c1ccc(/C=C2\N=C(c3cc([N+](=O)[O-])ccc3Cl)N(NC(=O)CC(=O)Nc3ccccc3Cl)C2=O)cc1,-31%,-28.1%,-13.8%,2.5%,1.65%,-18.3%
O=NC(C[N+](=O)[O-])c1ccccc1 (stereo unspecified),4.6%,-21.9%,2.7%,-40.7%,6.55%,-24.4%
C=CCN=C1NC(=O)C(CC(=O)Nc2ccc(C)cc2)S1 (stereo unspecified),-22.6%,-0.25%,0.25%,17.4%,7.05%,7.65%
O=[N+]([O-])c1ccc(NC2C(O)OC(CO)C(O)C2O)c([N+](=O)[O-])c1 (stereo unspecified),5.1%,-3.2%,5.55%,-7.15%,5.8%,-0.95%
O=C(CC12C3C4C1C1C2C3C41CC(=O)NO)NO (stereo unspecified),-28.8%,-28.1%,-29.2%,11.9%,-19.9%,-10.9%
Nc1ccc(S(=O)(=O)N/N=C/c2ccc(O)cc2)cc1,4.35%,-21.4%,4.7%,-22.1%,5.1%,-11.3%
